Bioassay records deposited in PubChem BioAssay by Broad Institute.
Shown are actives, neighbours in structure and some others; about 2% of the full set was active somewhere.
STK33 kin inh – inhibitors of human STK33 kinase; ADP-Glo luminescence, MBP substrate; inhibition, % at 12.5 µM; actives 0.44% (n = 27,000); AID 2322; in the data active = inhibition above about 20%; inconclusive = no clear call, values can overlap the other calls
Target sequence (Q9BYT3 whole entry, looked up): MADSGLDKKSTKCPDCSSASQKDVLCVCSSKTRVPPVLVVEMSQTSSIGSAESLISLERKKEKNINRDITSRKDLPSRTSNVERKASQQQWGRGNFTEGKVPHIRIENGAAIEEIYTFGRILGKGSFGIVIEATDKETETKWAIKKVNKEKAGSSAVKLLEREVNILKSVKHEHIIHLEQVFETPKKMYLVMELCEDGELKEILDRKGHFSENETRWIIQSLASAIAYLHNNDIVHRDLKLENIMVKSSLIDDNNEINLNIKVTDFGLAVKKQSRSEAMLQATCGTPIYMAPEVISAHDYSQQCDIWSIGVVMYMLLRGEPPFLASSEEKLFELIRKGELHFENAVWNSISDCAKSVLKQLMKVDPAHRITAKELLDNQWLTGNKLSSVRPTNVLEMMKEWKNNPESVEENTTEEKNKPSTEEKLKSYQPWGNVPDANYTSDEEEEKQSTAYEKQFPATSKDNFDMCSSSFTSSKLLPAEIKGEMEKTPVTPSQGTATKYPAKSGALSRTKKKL
mut p53 react – restores mutant p53 pathway signaling in SW480 cells. actives 1.5% (n = 28,000). activation, % at 9.98 µM. SW480 PUMA-promoter luciferase, p53 mutant reactivation. AID 624151; in the data active = activation above about 52%; inconclusive = no clear call, values can overlap the other calls
ID4 binder – binds human ID4 protein on microarray; P47928; small molecule microarray, Flag-ID4 binding, fluorescence F/B; calls only; actives 1.2% (n = 31,000); AID 624137; call rule not given here;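 also: a binder raises fluorescence above local background on the spot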
Numbers stand for hits; n = inactive; u = inconclusive; x = no result shown; + = active, no number.

SMILES	STK33 kin inh	mut p53 react	ID4 binder
COc1c(C)cc(Br)cc1C(=O)NC(=S)Nc1sc2c(c1C(N)=O)CCCCC2	n	n	n
CCOC(=O)Nc1ccc2c(c1)N(C(=O)CN1CCOCC1)c1ccccc1CC2	n	n	n
C[C@H]1CN([C@@H](C)CO)C(=O)c2cc(C3=CCCC3)cnc2O[C@@H]1CN(C)S(C)(=O)=O	x	n	n
Cc1ccc(C(=O)CSc2nnc(-c3ccccc3[N+](=O)[O-])o2)cc1	n	n	n
COC(=O)c1ccc(NC(=O)CSc2nnc(-c3ccc(NC(C)=O)cc3)n2C)cc1	n	n	+
CCC(CC)C(=O)N1c2ccccc2CCc2ccccc21	x	n	n
C[C@H]1CCCCO[C@@H](CN(C)C(=O)Nc2ccccc2)[C@@H](C)CN([C@@H](C)CO)C(=O)c2cc(NC(=O)c3ccncc3)ccc2O1	x	n	+
CCN(CC(=O)Nc1ccc(Cl)cc1C)S(=O)(=O)c1ccc(C)cc1	n	n	n
COc1cc2c(cc1NC(=O)Cc1ccccc1[N+](=O)[O-])oc1ccccc12	n	87	n
O=C1O[C@@H](c2ccccc2)[C@@H](c2ccccc2)N2[C@@H](c3ccc(O)cc3)[C@]3(C(=O)Nc4ccccc43)[C@@H](C(=O)N3CCN(c4ncccn4)CC3)[C@H]12	n	x	n
CC(=O)c1cccc(NC(=O)C2CCCN(S(=O)(=O)c3ccccc3)C2)c1 (configuration not stated)	n	n	+
O=C1c2ccccc2C(=O)N1CCN1CCCCC1	n	x	x
Cc1ccn2cc(-c3cccc(NS(=O)(=O)c4cc([N+](=O)[O-])ccc4C)c3)nc2c1	n	111	n
CNC[C@@H]1Oc2c(NC(=O)c3ccc(-c4nccs4)cc3)cccc2C(=O)N([C@H](C)CO)C[C@@H]1C	x	n	n
COc1ccc(-c2nn(-c3ccccc3)cc2C2NC(=O)NC(C)=C2C(=O)OCc2ccccc2)cc1 (configuration not stated)	n	n	n
CCc1ccc(N2NC(=O)C(=C(C)C)C2=O)cc1	n	x	x
Brc1ccc(-c2cnc3ccccc3n2)s1	x	74.3	n
S=C(CC(=S)N1CCOCC1)N1CCOCC1	n	x	x
C=C1C(=O)O[C@H]2C1CCC(C)=C1C(=O)C=C(C)[C@@H]12 (some centres not stated)	n	x	n
Cc1ccc(NC(=O)CSc2nnc(-c3cccnc3)n2-c2ccc(Br)cc2)cc1F	n	u	n
COc1ccc(C(=O)CSc2nnc(-c3ccccc3)n2-c2ccccc2)cc1	n	n	n
COc1ccc(C(=O)n2nc(-c3ccc(Cl)cc3)nc2NCc2ccco2)cc1	n	118	n
CC/C=C\C=C\C(O)C/C=C\CCCCCCCC(=O)O (configuration not stated)	n	x	x
CCOc1ccc(NC(=O)CCNC(=O)c2cn(-c3cccc(OC)c3)c(=O)c3ccccc23)cc1	n	x	x
O=C(COc1ccc([N+](=O)[O-])cc1)Nc1cccc2cccnc12	n	64	n
SMILES	STK33 kin inh	mut p53 react	ID4 binder
Cc1ccc(NC(=O)CSc2nnnn2-c2cccc(C(=O)O)c2)cc1C	n	n	+
O=C(CSc1nc2ccccc2c(=O)n1Cc1ccco1)c1ccc(Br)cc1	n	n	n
Cc1cc(C)nc(SCc2nnnn2-c2ccccc2)n1	n	n	n
Cc1ccc(-c2nc3ccccc3[nH]2)cc1NC(=O)COc1ccc(C(C)C)cc1	n	n	n
COc1ccc(NC(=O)CNC(=O)c2ccccc2)cc1Cl	n	n	n
c1ccc(-c2nsc(NC3Cc4ccccc4C3)n2)cc1	x	109	n
COc1cc(NC(=O)COc2cccc(C)c2)c(OC)cc1Cl	n	n	n
Cc1ccc(NC(=O)COc2ccc(C(C)(C)C)cc2)c([N+](=O)[O-])c1	n	n	n
O=C(Nc1cccnc1)c1nc2ncccn2n1	x	n	n
COc1ccccc1NC(=O)COc1ccc(CO)cc1Cl	n	165	n
O=C1C=CC(O)(/C=C/C(=O)OC[C@H]2O[C@@H](Oc3ccc(O)cc3)[C@H](O)[C@@H](OC(=O)/C=C/C3(O)C=CC(=O)C=C3)[C@@H]2O)C=C1	52	n	n
